# Measurements as given in PubChem BioAssay (NCI).
# The panel holds about 83,000 compounds, 20% with a hit somewhere; the sample as a whole holds those more often.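 Testing used 96-well plates and a 48-hour single-concentration exposure. Example: -40 means 40% of the starting cells died.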 A number with no mark means an inactive call. Activity calls are given as the source filed them. How the source made its calls: active means growth percent below 10; inactive means the rest.
# Tested on: UACC-257 melanoma
# Experiment: NCI-60 one-dose screen, 48 h (100 = growth as untreated, 0 = no growth, -100 = all killed)
# Settings: 10 µM
row,Structure (SMILES),growth
1,O=C(NCCCNc1cc(-c2cn(-c3ccccc3)nc2-c2cccc(O)c2)ccn1)Nc1cc(C(F)(F)F)cc(C(F)(F)F)c1,82.3%
2,Cc1ccc(NC(=O)c2ccc(CN3CCN(C)CC3)c(I)c2)cc1Oc1ccc(-c2[nH]nc3ncnc(N)c23)cc1,-46.4% (active)
3,Cc1ccc(-n2cc(/C=C/C(=O)c3ccc(S(C)(=O)=O)cc3)c(-c3ccc(S(C)(=O)=O)cc3)n2)cc1,100%
4,COc1cc(/C=C/C(=O)c2ccc(NC(=O)CSc3nnc(-c4ccc5nc(-c6ccccc6)[nH]c5c4)o3)cc2)cc(OC)c1OC,87.6%
5,O=c1oc2ccc(-c3ccc(F)cc3F)cc2c(=O)n1-c1cccc(C(F)(F)F)c1,-9.2% (active)
6,C#CCOc1ccccc1C(Nc1ccccc1)c1nnnn1C1CCCCC1 (centres undefined),101%
7,NCCN1CCN(c2nc(-c3ccccc3)nc3nc(-c4ccccc4)oc23)CC1,93.4%
8,CN1C(=O)N(C)C2Nn3c(s/c(=C\c4ccccn4)c3=O)=NC21 (centres undefined),96%
9,CNC(=O)c1cc(N2CCc3cc(NC(=O)Nc4ccc(Cl)c(Cl)c4)ccc32)ccn1,79.8%
10,NS(=O)(=O)c1ccc(-n2cc(CC=O)nn2)cc1,102%
11,COc1ccc(N)cc1C(=O)Nc1cccc(-c2cc(=O)c3c(OC)c(OC)c(OC)cc3o2)c1,98.9%
12,O=C(CSc1nnc(-c2ccc(Cl)cc2)n1-c1ccccc1)Nc1ccc(F)cc1,98.8%
13,O=C(c1cccc(F)c1)n1ccc2cc(NC(=S)Nc3cccnc3)ccc21,97.4%
14,O=C(O)c1ccc(-n2cc(CNc3ccc(Cl)cc3)c(-c3ccc(F)cc3)n2)cc1,101%
15,CCC(CC)N1C(=O)/C(=c2\sc3n(c2=O)C2C(NN=3)N(CC)C(=O)N2CC)c2ccccc21 (centres undefined),69.6%

# Tested on: HCT-15 colon
# Experiment: as above
# Settings: 10 µM unless noted
row,Structure (SMILES),growth
1,COc1ccc(-c2nn(-c3ccccc3)cc2/C=C/C(=O)c2ccc(NC(=O)CCCCCCC(=O)NO)cc2)cc1,80.5%
2,O=C(NCCCNc1cc(-c2cn(-c3ccccc3)nc2-c2cccc(O)c2)ccn1)Nc1cccc(C(F)(F)F)c1,-25.3% (active)
3,Cc1[nH]nc2ccc(-c3nc4cnc(N5CCN(C)CC5)cn4c3Nc3ccc(F)cc3Br)cc12,27.8%
4,O=C(/C=C/c1cccc(O)c1)c1ccc(O)cc1,49.6%
5,C#Cc1ccc(NC(=O)c2ccc(/C=C/C(=O)c3nccn3C)cc2)c(F)c1,7.76% (active)
6,O=C(Nc1ccc(F)cc1)c1cc(-c2ccc(F)cc2F)ccc1O,11.4%
7,Oc1ccc(CSc2nnc(-c3ccc(Oc4ccccc4)cc3)o2)c2cccnc12,9.07% (active)
8,Cc1ccc(NC(=O)c2ccc(CN3CCN(C)CC3)c(C(F)(F)F)c2)cc1Oc1ccc(-c2[nH]nc3ncnc(N)c23)cc1,28.8%
9,N#Cc1c(NC(=O)c2ccccc2C(F)(F)F)sc2c1CCC(=O)C2,-32.3% (active)
10,CCN(CC)c1ccc2cc(C(=O)NCCOCCOCCOCCn3cc(CCC(=O)Nc4ccc(C(=O)c5ccc(NC(=O)OC(C)(C)C)cc5)cc4)nn3)c(=O)oc2c1,72.7%
11,CS(=O)(=O)c1ccc(-c2nn(-c3ccccc3)cc2/C=N/NC(=O)c2ccncc2)cc1,69.5%
12,Cc1ccc(S(=O)(=O)N/N=C/c2cn(-c3ccc(F)cc3)nc2-c2ccc(S(C)(=O)=O)cc2)cc1,99.4%
13,CS(=O)(=O)c1ccc(-c2nn(-c3ccccc3)cc2/C=C/C(=O)c2ccc(Br)cc2)cc1,64%
14,O=C(NCCCNc1cc(-c2cn(-c3ccccc3)nc2-c2cccc(O)c2)ccn1)Nc1ccc(F)cc1,-11.7% (active)
15,CN1C(=O)N(C)C2C1NN=c1s/c(=C\c3ccccn3)c(=O)n12 (centres undefined),79.4%
16,Fc1ccc(-c2cc3nc(C(Cl)Cl)nc(-c4cccs4)n3n2)cc1,15.9%
17,COc1ccc([C@H]2c3[nH]c4ccccc4c3C[C@@H]3C(=O)N(C4CCN(Cc5ccccc5)CC4)CC(=O)N23)c(OC)c1,48.3%
18,Cn1ccnc1C(=O)/C=C/c1ccc(C(=O)Nc2ccc(NC(=O)CCNC(=O)c3csc(Br)n3)cc2)cc1,28.6%
19,Cc1nn(-c2ccccc2)cc1/C=N/Nc1nc(Nc2ccccc2)nc(Nc2ccc(S(N)(=O)=O)cc2)n1,7.54% (active)
